# HT1080 IDH1KD tx – kills HT-1080 cells with IDH1 knockdown; 2% of 360,000 active; Potency, µM (highest dose often 46.1 µM), without a hit: at the highest dose activity, negative = toxicity, most hits filed as cytotoxic; HT-1080 IDH1 knockdown viability, ATP luminescence, 48 h; AID 686971;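 also: potency is read from the fitted curve at half-maximal effect; 0% = DMSO wells and -100% = cell-free medium wells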
#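 HT-1080-IDH1KD cells (IDH1 knocked down), 750/well in RPMI with 5% FBS, treated with compound 48 h at 37 degrees C. Viability by CellTiter-Glo luminescence, normalised to DMSO and no-cell wells; concentration-response curves classed.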
# DT40 TDP1 no CPT – qHTS for Inhibitors of human tyrosyl-DNA phosphodiesterase 1 (TDP1): qHTS in cells in absence of CPT | DT40 Tdp1-/- hTDP1 cells, no CPT, ATP luminescence, 48 h | Potency, µM (titrated, usually from 46.2 µM), for the others: top-dose activity change, negative = growth inhibition, hits mostly inhibitors | 15% of 420,000 active | AID 686978, 2013; also: potency is read from the fitted curve at half-maximal effect; nearly all actives have a fitted effect of over 55% in size
#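 Compound effects on proliferation are scored in DT40 Tdp1-/-;hTDP1 cells in the absence of CPT. ATP levels (CellTiter-Glo luminescence) are recorded after a ≥48 hr, 37 °C incubation.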
# DT40 TDP1 CPT – growth inhibition of DT40 Tdp1-/-;hTDP1 cells with camptothecin (screen for TDP1 inhibitors) | chicken DT40 Tdp1-/-;hTDP1 cells + 20 nM CPT, ATP luminescence, 48 h | Potency, µM (series often up to 46.2 µM), for inactives: at the highest dose activity change, negative = growth inhibition, most hits filed as inhibitors | 12% of 420,000 active; also: potency is read from the fitted curve at half-maximal effect; nearly all actives have a fitted effect of over 55% in size
#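 Cell growth measured by CellTiter-Glo luminescence after a minimum 48 h, 37 C compound exposure with 20 nM CPT in Tdp1-knockout DT40 cells stably expressing hTDP1, seeded 400/well; qHTS titration format.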
# IL-1B inflam inh – inflammasome signaling inhibition, IL-1 beta readout; AID 743279; THP-1 LPS/ATP IL-1B secretion, AlphaLISA, 16 h; active compounds read low; activity change, % at 57.5 µM; 4.7% of 360,000 active; in the data active = activity change below about -50%; inconclusive = mostly about -30% to -49%
#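 Secreted IL-1B measured by AlphaLISA bead assay after 16 h compound exposure of THP-1 cells; compounds (final up to 57.5 uM) added 1 h before LPS (250 ng/mL) and ATP (1.25 mM) stimulation; lower signal means less secretion.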
# HT1080-NT tox – kills 2HG-producing HT-1080-NT fibrosarcoma cells. HT-1080-NT fibrosarcoma viability, CellTiter-Glo ATP luminescence, 48 h. Potency, µM (titrated, usually from 46.1 µM), inactives show at the top dose activity, negative = less viability, actives largely listed as cytotoxic. 1.6% of 360,000 active. AID 686970;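 also: NT is the 2HG producing partner of a matched IDH1 knockdown line; potency is read from the fitted curve at half-maximal effect; 0% = DMSO-treated cells and -100% = media-only wells without cells; nearly all actives have a fitted effect of over 55% in size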
#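 Luminescent CellTiter-Glo readout after 48 hours of compound exposure at 37 degrees C defined viability of HT-1080-NT cells. Activity was normalized to DMSO wells and cell-free media wells; concentration-response curves were fitted and assigned curve classes.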
# * marks the source's active call; other numbers are inactive results; ? = inconclusive; · = no result given; [ ] = dose if it differs, or a comment. In the library only some 19% were active in any assay of this set; here they are far more common. Unless noted, calls follow the shape of the dose curve; as a rule, active = well fitted curve in the direction sought with a large enough effect; inconclusive = small, poorly fitted or top-dose-only effect, or another doubt; inactive = no such curve, though single readings can be large; an effect the other way counts as inactive or inconclusive. Unless noted, % is scaled to controls: 0 for no effect and ±100 for the full control effect.
SMILES,HT1080 IDH1KD tx,DT40 TDP1 no CPT,DT40 TDP1 CPT,IL-1B inflam inh,HT1080-NT tox
Cc1ccccc1Cn1cc(CCC(=O)NC(C)c2ccccc2)c2ccccc21 (stereo unspecified),·,23µM*,13µM*,·,·
Cc1cc(OC(=O)c2c(F)cc(F)cc2F)nc(C)n1,-8%,1%,-5%,0,-1%
COc1cccc(/C=C2/Sc3ccc(C(=O)NCCCN4CCCC4)cc3NC2=O)c1,2%,21µM*,18µM*,-12,6%
CN(C)CCNC(=O)c1ccc2c(c1)N(Cc1ccc(F)cc1)CCS2,-7%,16µM*,26µM*,-7,-20%
O=C(O)CSc1cc(NS(=O)(=O)c2ccc(Br)cc2)c2ccccc2c1O,16µM*,5.2µM*,2.9µM*,-51*,21µM*
COCCNC(=S)N1CCC(C(=O)c2ccc(F)cc2)CC1,0%,?,-5%,7,15%
O=C(CSc1nnnn1-c1ccccc1Cl)Nc1ccc2c(c1)OCCO2,0%,21µM*,16µM*,0,0%
O=C(NCc1ccccc1)C1=C[C@H](c2ccc(C(F)(F)F)cc2)C[C@H](OCCCCO)O1,-2%,?,?,-17,-4%
CCN(CC(=O)Nc1ccc2c(c1)OCCO2)C(=O)c1ccc(C)c(S(=O)(=O)N2CCOCC2)c1,-1%,-23%,-26%,-3,2%
COC(=O)[C@@H]1CCCN1Cc1ccc2c(c1)CN(Cc1cccn1-c1ncccn1)CCO2,·,-26%,?,·,·
CCOC(=O)C(=Cc1ccc(-n2cncn2)cc1)C(=O)OCC,5.2µM*,13µM*,12µM*,-99*,16µM*
COc1cc(/C=N\NC(=O)c2ccc(-c3ccccc3)cc2)cc(OC)c1O,-21%,-25%,?,?,0%
Cc1cc(-c2ccc(S(=O)(=O)N(C)Cc3ccccc3)cc2)on1,-3%,-5%,-6%,18,8%
O=C(Nc1ccc2c(c1)CCCN2C(=O)c1cccs1)c1ccccc1,?,13µM*,16µM*,-17,?
CCN(CC(=O)Nc1c(F)cccc1F)C(=O)C1CCN(c2ncnc3sc(C)c(C)c23)CC1,-11%,18µM*,21µM*,-17,-14%
Cc1ccc(N(C)C(=O)Cn2cc(S(=O)(=O)N3CCCC3)c(S(=O)(=O)N3CCCC3)c2)cc1,·,-16%,1%,·,·
O=S(=O)(c1cccc2cnccc12)N1CCNCC1,-19%,?,?,-51*,?
Cc1cc(SCC(=O)N/N=C/c2ccc(O)c(O)c2)c(C)cc1Br,?,16µM*,21µM*,51,-28%
COC(=O)c1c(NC(=O)CSc2nnc(C)c(=O)[nH]2)sc(C)c1C,-14%,-1%,11%,24,-22%
CCOC(=O)COc1ccc(/C=C/[N+](=O)[O-])c(OCC(=O)OCC)c1,5.6µM*,21µM*,12µM*,-97*,7.9µM*
CC1CCN(CC2C(=O)O[C@@H]3C[C@@]4(C)CCC[C@H](C)C4=C[C@H]23)CC(C)(C)C1 (stereo partly specified),-4%,18µM*,?,·,-14%
Cc1cc(C)n(CCC(=O)N=Nc2c(O)[nH]c3ccc(Br)cc23)n1,-9%,?,?,32,1%
CCn1cc(C(=O)N2CCc3ccccc32)c(=O)c2cc(S(=O)(=O)N3CCCC3)ccc21,3%,-12%,-21%,1,-1%
Cc1cc(C)c(C(=O)NC2CCCc3c2cnn3-c2cccc(C)c2C)o1 (stereo unspecified),?,?,21µM*,0,-18%
CCOC(=O)N1CCN(C(=O)c2ccc(SC)cc2OC)CC1,7%,?,-22%,10,8%
SMILES,HT1080 IDH1KD tx,DT40 TDP1 no CPT,DT40 TDP1 CPT,IL-1B inflam inh,HT1080-NT tox
COC(=O)c1ccc(Cl)cc1NC(=O)N1CCCn2nc(C)cc21,·,-14%,-16%,·,·
CC1CCCN(CCCNC(=O)c2nn(C)c3c2CSc2ccccc2-3)C1 (stereo unspecified),0%,?,?,0,-13%
OC[C@@H]1CN(Cc2cccs2)C[C@H](n2cnc3c(N4CCN(c5ccccc5)CC4)ncnc32)O1,?,?,23µM*,5,-16%
COc1cc(/C=N/N2CCN(C3c4ccccc4-c4ccccc43)CC2)cc(OC)c1O,-2%,?,?,1,4%
COC[C@H]1CCCN1c1ccc2c(c1)O[C@@H](COCc1ccccc1)CN([C@@H](C)c1ccccc1)S2(=O)=O,-2%,7.3µM*,10µM*,5,9%
CSc1ccccc1NC(=O)C(=O)c1c[nH]c2ccccc12,?,?,-18%,-13,?
CCn1c(-c2csc3c2CCCC3)n[nH]c1=S,13%,23µM*,29µM*,-5,12%
O=c1c(-c2ccccc2)nc2cnc(Oc3ccccc3)nc2n1Cc1cccs1,·,?,-8%,·,·
CC1(C)CC(=O)C(N=Nc2cccc([N+](=O)[O-])c2)=C(O)C1,-2%,-29%,-3%,0,-8%
Cc1cccn2c(=O)c3cc(C(=O)NC4CCCC4)c(=N)n(C4CCCCC4)c3nc12,15%,?,-14%,21,6%
Cc1cc(N/N=C2/CCCc3ccccc32)nc2ccccc12,-19%,10µM*,?,-9,?
N#Cc1cccc(NC(=O)CNc2cc(S(=O)(=O)N3CCOCC3)ccc2N2CCCC2)c1,-2%,23µM*,?,?,-15%
Cc1ccccc1N=Cc1cccc(O)c1O,15µM*,10µM*,?,64,-13%
COc1cc(/C=N/N2CCN(C3c4ccccc4-c4ccccc43)CC2)cc(OC)c1OC,15%,15µM*,16µM*,1,10%
COc1ccc(/C=C/C(=O)NCC(=O)N2CCC(N(C)CCN3CCOCC3)CC2)cc1OC,3%,20%,12%,-5,3%
CCCc1[nH]nc2c1C1(CCN(C(=O)OCc3ccccc3)CC1)C(C#N)=C(N)O2,?,?,21µM*,-13,5%
CC(C)(C)NC(=S)N1CCC2CC1c1cc(-c3ccc4c(c3)OCO4)ccc12 (stereo unspecified),5%,?,?,-2,13%
COc1ccc(-c2nc(CN3CCC(C(=O)NC4CC4)CC3)c(C)o2)cc1OC,8%,23%,7%,4,1%
Cc1nc(-c2ccc(S(=O)(=O)N(Cc3ccccc3)C(C)C)cc2)co1,·,15µM*,?,·,·
CC1CCN(S(=O)(=O)c2ccc3c(c2)NC(=O)CS3)CC1,6%,16%,-16%,0,11%
COc1ccc(CCCc2nnc(SCC(=O)Nc3ccc(Cl)cc3)o2)cc1,·,-25%,-14%,·,·
COC(C(=O)C(O)C(C)O)C1Cc2cc3cc(OC4CC(OC5CC(O)C(O)C(C)O5)C(O)C(C)O4)c(C)c(O)c3c(O)c2C(=O)C1OC1CC(OC2CC(OC3CC(O)C(OC)C(C)O3)C(O)C(C)O2)C(O)C(C)O1 (stereo unspecified),0.01µM*,0.15µM*,0.1µM*,-89*,?
N#Cc1ccc(C23CC4(C2)[C@H](CN(CC2CCCCC2)[C@@H]4c2ccccc2)C3c2ccc(Cl)nc2)cc1 (stereo partly specified),-4%,15µM*,13µM*,3,-13%

# Source: PubChem BioAssay
